Measured values published in paper PMC5913336, “True equilibrium measurement of transcription factor-DNA binding affinities using automated polarization microscopy”.

These sequences were tested against T1, Eip93f (Drosophila melanogaster, UniProt Q9VD60 752-830) (assay: FP; 33 mM phosphate pH 7.0, 90 mM NaCl, 0.01% Tween 20, 0.1 mM DTT, 0.5% agarose; room temperature). Settings: tags: N-GST (pGEX-6P-1, kept); dsDNA, one strand shown.
T1 sequence: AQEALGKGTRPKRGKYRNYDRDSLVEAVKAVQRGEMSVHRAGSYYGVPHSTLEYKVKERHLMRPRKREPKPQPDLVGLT
CATAGCCGAAAATTG was tested, and the binding signal was 1.35 Kd / Kd of best base at the position. With CATAGCCGAAAAGCG the binding signal was 1.89 Kd / Kd of best base at the position. CATAGCCGTAAATCG was tested, and the binding signal was 13.1 Kd / Kd of best base at the position. In the case of CATAGCCTAAAATCG, the binding signal is reported as 1.82 Kd / Kd of best base at the position. CATAGCCGAGAATCG was tested, and the binding signal was 22.5 Kd / Kd of best base at the position. For CACAGCCGAAAATCG, the binding signal was 1.26 Kd / Kd of best base at the position. For CATAGCCGAAAATCG, the Kd was ~14.5 nM. For TATAGCCGAAAATCG, the binding signal was 1.35 Kd / Kd of best base at the position. With CATAGCCGAACATCG the binding signal was 5.65 Kd / Kd of best base at the position. CAAAGCCGAAAATCG was tested, and the binding signal was 1.57 Kd / Kd of best base at the position. In the case of CATAGCCGAAGATCG, the binding signal is reported as 9.46 Kd / Kd of best base at the position. In the case of CATAACCGAAAATCG, the binding signal is reported as 1.73 Kd / Kd of best base at the position. With CATAGACGAAAATCG the binding signal was 3.01 Kd / Kd of best base at the position. With CATAGCCGATAATCG the binding signal was 12.1 Kd / Kd of best base at the position. For CATAGCCGAAAATCT, the binding signal was 1.07 Kd / Kd of best base at the position. For GATAGCCGAAAATCG, the binding signal was 1.29 Kd / Kd of best base at the position. With CATAGCCGAAAATGG the binding signal was 1.42 Kd / Kd of best base at the position. With CATAGGCGAAAATCG the binding signal was 3.03 Kd / Kd of best base at the position. In the case of CATTGCCGAAAATCG, the binding signal is reported as 1.02 Kd / Kd of best base at the position. In the case of CATAGCCGAAAACCG, the binding signal is reported as 1.78 Kd / Kd of best base at the position. In the case of CATAGTCGAAAATCG, the binding signal is reported as 1.92 Kd / Kd of best base at the position. For CATAGCCGAAAATCA, the binding signal was 1.07 Kd / Kd of best base at the position. CATAGCGGAAAATCG was tested, and the binding signal was 16.4 Kd / Kd of best base at the position. In the case of CATAGCCCAAAATCG, the binding signal is reported as 1.29 Kd / Kd of best base at the position. With CATACCCGAAAATCG the binding signal was 1.36 Kd / Kd of best base at the position. For CGTAGCCGAAAATCG, the binding signal was 1.39 Kd / Kd of best base at the position. CATAGCCGAAAATAG was tested, and the binding signal was 1.65 Kd / Kd of best base at the position. CATAGCCGAATATCG was tested, and the binding signal was 2.21 Kd / Kd of best base at the position. For CATAGCCAAAAATCG, the binding signal was 1.28 Kd / Kd of best base at the position. With CATAGCCGACAATCG the binding signal was 20.2 Kd / Kd of best base at the position. CATAGCCGAAACTCG was tested, and the binding signal was 2.54 Kd / Kd of best base at the position. With CATAGCCGGAAATCG the binding signal was 7 Kd / Kd of best base at the position. CATAGCCGAAAATCC was tested, and the binding signal was 1.04 Kd / Kd of best base at the position. CATAGCCGAAAGTCG was tested, and the binding signal was 2.41 Kd / Kd of best base at the position. For CATAGCCGAAAAACG, the binding signal was 1.54 Kd / Kd of best base at the position. With CATAGCTGAAAATCG the binding signal was 4.47 Kd / Kd of best base at the position. With CATATCCGAAAATCG the binding signal was 1.8 Kd / Kd of best base at the position. In the case of CTTAGCCGAAAATCG, the binding signal is reported as 1.14 Kd / Kd of best base at the position. In the case of CATAGCCGCAAATCG, the binding signal is reported as 20 Kd / Kd of best base at the position. In the case of CATCGCCGAAAATCG, the binding signal is reported as 2.02 Kd / Kd of best base at the position.
